Assay results as given in PubChem BioAssay AID1159580 (chemical genetic matrix, 2015).
The whole screen tested about 5,500 compounds, of which about 2,000 (36%) were called active. Inconclusive results (about 18%) are left out. No stated cut-off is given here; in the data, active means normalized growth mostly below about 0.91 (no sharp cut-off); inconclusive means no clear call, values can overlap the other calls; inactive means mostly above about 0.92. Some of the results follow.

Test: chemical genetic growth profiling, strain panel (AID 1159580);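 further: tested at 20 µM; growth read once vehicle control cultures reached saturation at 30 °C; 1 = growth at the plate median or of vehicle wells; lower values mean less growth of the strain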
Conditions: S. cerevisiae deletion strains, growth OD
[1] = locus YAL013W, strain DEP1, active compounds read low
[2] = locus YCL061C, strain MRC1, active compounds read low
[3] = locus YGR078C, strain PAC10, active compounds read low
[4] = locus YHR030C, strain SLT2, active compounds read low
[5] = locus YJL095W, strain BCK1, active compounds read low
[6] = locus YJL187C, strain SWE1, active compounds read low
[7] = locus YMR307W, strain GAS1, active compounds read low
[8] = locus YNL322C, strain KRE1, active compounds read low
[9] = locus YPL055C, strain LGE1, active compounds read low
[10] = locus YPL241C, strain CIN2, active compounds read low
[11] = locus YBR229C, strain ROT2, active compounds read low
[12] = locus YDL101C, strain DUN1, active compounds read low
[13] = locus YEL061C, strain CIN8, active compounds read low
[14] = locus YGR229C, strain SMI1, active compounds read low
[15] = locus YJR043C, strain POL32, active compounds read low
[16] = locus YKL190W, strain CNB1, active compounds read low
[17] = locus YLR039C, strain RIC1, active compounds read low
[18] = locus YLR262C, strain YPT6, active compounds read low
[19] = locus YOL006C, strain TOP1, active compounds read low

Measured: normalized growth

Nc1nnc(-c2cccc(Cl)c2Cl)c(N)n1
inactive: [1] 0.995 | locus YAL021C, strain ccr4, active compounds read low 1.01 | locus YAL026C, strain drs2, active compounds read low 1.02 | locus YAL030W, strain snc1, active compounds read low 1.03 | locus YAL040C, strain CLN3, active compounds read low 0.986 | locus YBL061C, strain skt5, active compounds read low 1.02 | locus YBR009C, strain hhf1, active compounds read low 1.03 | locus YBR023C, strain chs3, active compounds read low 1.02 | locus YBR171W, strain sec66, active compounds read low 1.04 | locus YBR231C, strain swc5, active compounds read low 1.03 | locus YBR279W, strain paf1, active compounds read low 1.02 | locus YCL011C, strain gbp2, active compounds read low 1.02 | locus YCL016C, strain dcc1, active compounds read low 1.01 | locus YCL061C, strain MRC1 (second series), active compounds read low 1.01 | [2] 1.02 | locus YCL069W, strain vba3, active compounds read low 1.02 | locus YCR088W, strain abp1, active compounds read low 1.02 | locus YDL005C, strain med2, active compounds read low 1.02 | locus YDL040C, strain nat1, active compounds read low 1.02 | locus YDR001C, strain nth1, active compounds read low 1.02 | locus YDR069C, strain doa4, active compounds read low 1.04 | locus YDR137W, strain rgp1, active compounds read low 1.02 | locus YDR159W, strain sac3, active compounds read low 1.03 | locus YDR195W, strain ref2 1.03 | locus YDR297W, strain sur2, active compounds read low 1.02 | locus YDR334W, strain swr1, active compounds read low 1.02 | locus YDR335W, strain msn5, active compounds read low 1.02 | locus YDR363W, strain ESC2, active compounds read low 0.985 | locus YDR392W, strain spt3, active compounds read low 0.987 | locus YEL003W, strain gim4, active compounds read low 1.02 | locus YEL037C, strain rad23, active compounds read low 1.01 | locus YEL061C, strain CIN8 (second series), active compounds read low 1.02 | locus YER002W, strain NOP16, active compounds read low 0.976 | locus YER015W, strain faa2, active compounds read low 1.03 | locus YER016W, strain bim1, active compounds read low 1.02 | locus YER111C, strain swi4, active compounds read low 1.03 | locus YER155C, strain BEM2 (second series), active compounds read low 1.04 | locus YFR010W, strain ubp6, active compounds read low 1.01 | locus YGL167C, strain pmr1, active compounds read low 1.02 | locus YGL173C, strain kem1, active compounds read low 1.03 | locus YGL227W, strain vid30, active compounds read low 1.03 | locus YGL240W, strain doc1, active compounds read low 1.03 | locus YGL253W, strain hxk2, active compounds read low 1.02 | [3] 1.01 | locus YHR013C, strain ard1, active compounds read low 1.05 | locus YHR027C, strain rpn1, active compounds read low 1.02 | [4] 1 | locus YHR079C, strain IRE1, active compounds read low 0.995 | locus YHR142W, strain chs7, active compounds read low 1.02 | locus YJL092W, strain hpr5, active compounds read low 1.01 | locus YJL095W, strain BCK1 (second series), active compounds read low 1.02 | [5] 0.997 | locus YJL115W, strain asf1, active compounds read low 1.03 | locus YJL129C, strain trk1, active compounds read low 1.04 | locus YJL154C, strain vps35, active compounds read low 1.02 | locus YJL164C, strain tpk1, active compounds read low 1.02 | locus YJL166W, strain qcr8, active compounds read low 1.03 | [6] 1.02 | locus YJR066W, strain TOR1, active compounds read low 0.949 | locus YKL160W, strain elf1, active compounds read low 1.03 | locus YKR026C, strain gcn3, active compounds read low 1 | locus YKR091W, strain srl3, active compounds read low 1.02 | locus YLL001W, strain dnm1, active compounds read low 0.997 | locus YLL026W, active compounds read low 1.02 | locus YLL041C, strain sdh2, active compounds read low 1.02 | locus YLR027C, strain aat2, active compounds read low 1.03 | locus YLR113W, strain HOG1, active compounds read low 0.966 | locus YLR221C, strain rsa3, active compounds read low 1.02 | locus YLR258W, strain gsy2, active compounds read low 1.02 | locus YLR262C, strain YPT6 (second series), active compounds read low 1.02 | locus YLR320W, strain mms22, active compounds read low 1.03 | locus YLR342W, strain FKS1, active compounds read low 1.02 | locus YLR357W, strain rsc2, active compounds read low 1.07 | locus YLR370C, strain arc18, active compounds read low 1.02 | locus YLR384C, strain iki3, active compounds read low 1.02 | locus YML120C, strain ndi1, active compounds read low 0.994 | locus YMR058W, strain fet3, active compounds read low 1.02 | locus YMR125W, strain sto1, active compounds read low 1.05 | locus YMR129W, active compounds read low 1.02 | locus YMR205C, strain PFK2, active compounds read low 1.03 | locus YMR231W, strain pep5, active compounds read low 1.01 | [7] 1.01 | locus YNL071W, strain lat1, active compounds read low 1.01 | locus YNL175C, strain NOP13, active compounds read low 0.986 | locus YNL183C, strain NPR1, active compounds read low 0.949 | locus YNL197C, strain WHI3, active compounds read low 0.991 | locus YNL209W, strain ssb2, active compounds read low 1.02 | locus YNL224C, strain SQS1, active compounds read low 0.981 | locus YNL248C, strain rpa49, active compounds read low 1.02 | locus YNL322C, strain KRE1 (second series), active compounds read low 1.02 | [8] 1.01 | locus YNR049C, strain mso1, active compounds read low 1.03 | locus YOR001W, strain rrp6, active compounds read low 1.02 | locus YOR070C, strain gyp1, active compounds read low 1.02 | locus YOR080W, strain dia2, active compounds read low 1.03 | locus YOR083W, strain WHI5 (second series), active compounds read low 0.992 | locus YOR083W, strain WHI5, active compounds read low 1.01 | locus YOR106W, strain vam3, active compounds read low 1.03 | locus YOR231W, strain MKK1, active compounds read low 1.01 | locus YOR265W, strain rbl2, active compounds read low 1.02 | locus YOR270C, strain vph1, active compounds read low 1.08 | locus YOR290C, strain snf2, active compounds read low 1.04 | locus YPL051W, strain arl3, active compounds read low 1.02 | [9] 0.994 | locus YPL078C, strain atp4, active compounds read low 1.01 | locus YPL106C, strain sse1, active compounds read low 1.02 | locus YPL240C, strain hsp82, active compounds read low 1.02 | [10] 1 | locus YPL256C, strain CLN2, active compounds read low 0.989

CSC(=NCc1cccnc1)NC#N
inactive: [1] 0.991 | [11] 1 | [2] 1 | [12] 1 | locus YDR150W, strain NUM1, active compounds read low 0.997 | [13] 0.993 | [3] 1 | [14] 1 | [4] 1.01 | locus YHR087W, strain rtc3, active compounds read low 1 | [6] 0.994 | [15] 0.986 | locus YJR075W, strain HOC1, active compounds read low 0.998 | [16] 0.998 | [17] 1 | locus YLR058C, strain SHM2 (second series), active compounds read low 0.992 | locus YLR085C, strain ARP6, active compounds read low 1.02 | [18] 1.01 | locus YML094W, strain GIM5, active compounds read low 1.06 | locus YMR219W, strain ESC1, active compounds read low 1 | locus YMR263W, strain SAP30, active compounds read low 0.992 | locus YNL153C, strain GIM3, active compounds read low 1.01 | locus YNL298W, strain CLA4 (second series), active compounds read low 1.01 | [8] 0.998 | locus YNR030W, strain Alg12, active compounds read low 1 | [19] 1.03 | [9] 0.994 | [10] 0.987 | locus YPR135W, strain CTF4, active compounds read low 1.01

COC(=O)C[C@H]1C(C)(C)C(=O)[C@@H]2CC3=C4CC(OC)O[C@@H](c5ccoc5)[C@]4(C)CCC3[C@@]1(C)C2=O (stereo partly specified)
inactive: locus YBR021W, strain FUR4, active compounds read low 1.01 | [11] 0.994 | locus YCL029C, strain bik1, active compounds read low 0.987 | locus YDL035C, strain GPR1, active compounds read low 1.02 | locus YDL074C, strain BRE1, active compounds read low 1.01 | [12] 1.01 | locus YDL134C, strain PPH21, active compounds read low 1 | locus YDL185W, strain tfp1, active compounds read low 1 | locus YDL192W, strain arf1, active compounds read low 1 | locus YDR101C, strain arx1, active compounds read low 0.995 | locus YDR162C, strain NBP2, active compounds read low 1 | locus YDR318W, strain mcm21, active compounds read low 0.998 | locus YDR388W, active compounds read low 0.991 | locus YDR502C, strain sam2, active compounds read low 0.989 | [13] 0.999 | locus YER110C, active compounds read low 0.994 | locus YER155C, strain BEM2, active compounds read low 1.01 | locus YER167W, strain BCK2, active compounds read low 1.01 | locus YGL078C, strain dbp3, active compounds read low 1.01 | locus YGL086W, strain mad1, active compounds read low 0.995 | locus YGL248W, strain PDE1, active compounds read low 1.01 | [3] 1.01 | locus YGR135W, strain pre9, active compounds read low 0.99 | [14] 1.03 | locus YGR252W, strain gcn5, active compounds read low 1.01 | [4] 1 | locus YHR079C, strain IRE1 (second series), active compounds read low 0.996 | locus YHR094C, strain hxt1, active compounds read low 0.993 | locus YHR129C, strain ARP1, active compounds read low 1.01 | locus YHR200W, strain rpn10, active compounds read low 0.997 | locus YIL066C, strain RNR3, active compounds read low 1.01 | locus YIL073C, strain SPO22, active compounds read low 0.995 | locus YIL125W, strain kgd1, active compounds read low 0.998 | locus YIR030C, strain dcg1, active compounds read low 1 | [5] 1.01 | locus YJL134W, strain LCB3, active compounds read low 1.01 | locus YJL168C, strain set2, active compounds read low 0.996 | locus YJL187C, strain SWE1 (second series), active compounds read low 1.01 | [15] 1.02 | locus YKL009W, strain mrt4, active compounds read low 0.984 | locus YKL068W, active compounds read low 1 | locus YKL085W, strain MDH1 (second series), active compounds read low 1 | locus YKL085W, strain MDH1, active compounds read low 1 | [16] 1.01 | locus YKR001C, strain vps1, active compounds read low 1 | [17] 0.969 | locus YLR058C, strain SHM2, active compounds read low 1 | locus YLR102C, strain apc9, active compounds read low 1 | [18] 0.982 | locus YLR268W, strain sec22, active compounds read low 1.01 | locus YLR330W, strain CHS5, active compounds read low 1 | locus YLR342W, strain FKS1 (second series), active compounds read low 0.991 | locus YLR371W, strain rom2, active compounds read low 1 | locus YLR418C, strain cdc73, active compounds read low 0.992 | locus YML016C, strain PPZ1, active compounds read low 1 | locus YML032C, strain rad52, active compounds read low 0.997 | locus YML124C, strain tub3, active compounds read low 1 | locus YMR078C, strain ctf18, active compounds read low 0.99 | locus YMR223W, strain ubp8, active compounds read low 1.01 | [7] 1.03 | locus YNL067W, strain RPL9B, active compounds read low 1.01 | locus YNL233W, strain BNI4, active compounds read low 1.04 | locus YNL250W, strain rad50, active compounds read low 0.986 | locus YNL271C, strain bni1, active compounds read low 1 | locus YNL298W, strain CLA4, active compounds read low 0.984 | locus YNL307C, strain MCK1, active compounds read low 0.985 | locus YNR052C, strain pop2, active compounds read low 1.01 | [19] 1.06 | locus YOL012C, strain htz1 1.32 | locus YOL147C, strain pex11, active compounds read low 0.995 | locus YOR061W, strain CKA2, active compounds read low 0.999 | locus YOR069W, strain VPS5, active compounds read low 1.01 | locus YOR136W, strain idh2, active compounds read low 0.999 | locus YOR144C, strain elg1, active compounds read low 0.988 | locus YOR184W, strain ser1, active compounds read low 1.01 | locus YOR316C, strain cot1, active compounds read low 1 | [9] 1.03 | [10] 1 | locus YPR119W, strain clb2, active compounds read low 1.01 | locus YPR141C, strain kar3, active compounds read low 0.999 | locus YPR163C, strain tif3, active compounds read low 0.996 | locus YPR167C, strain met16, active compounds read low 1 | strain wtn01, active compounds read low 1.01
